# Records with an inconclusive call do not appear. Values without a mark were called inactive. Activity calls are given as the source filed them. The call rests on the fitted dose curve; in most records, active means well fitted cell-killing curve with a large enough effect; inconclusive means small, poorly fitted or top-dose-only effect; inactive means flat fitted curve, though single readings scatter.
# Assay: Cell Viability - LYMP2-008 (AID 980); further: nearly all actives have a fitted effect of over 60% in size
# Conditions: LYMP2-008 lymphoblastoid cell viability, qHTS; series mostly up to 92.2 µM; activity change, negative = cytotoxicity: at the top concentration
# Excerpt: NIH Chemical Genomics Center [NCGC]
# NIH Molecular Libraries Screening Centers Network [MLSCN]
# National Institutes of Environmental Health Sciences [NIEHS]
# National Toxicology Program [NTP]
# We have developed a 1536-well cell-based assay for quantitative high throughput screening (qHTS) against a number of cell lines to determine in vitro cytotoxicity of small molecules. This particular assay uses a human lymphoblastoid cell line (LYMP2-008) purchased from Coriell Institute for Medical Research.
# NCGC Assay Protocol Summary:
# The CellTiter-Glo luminescent cell viability assay (Promega) is a homogeneous method to measure the number of viable cells in culture. The end point readout of this assay is based on quantitation of intracellular ATP, an indicator of metabolic activity, using the luciferase reaction. Luciferase catalyzes the oxidation of beetle Luciferin to oxyluciferin and light in the presence of ATP. The luminescent signal is proportional to amount of ATP present.
# Using the CellTiter-Glo luminescent cell viability assay, the amount of cellular ATP was measured in the lymphoblastoid cell line with complete culture medium following compound treatment for 24 hours. The assay was performed in opaque white Kalypsys 1536-well plates. In the screen, tetraoctylammonium bromide was used as positive control. Library compounds were measured for their ability to cause acute toxicity in the cell line, as reflected by a decrease in intracellular ATP levels, in a concentration-dependent manner. […] AC50 values were determined from concentration-response data modeled with the standard Hill equation.
# qHTS protocol for CellTiter Glo lymphoblastoid cellular assay
# [Step] [Parameter] [Value] [Description]
# 1. Reagent; 5 uL; 2500 lymphoblastoid cells/well
# 2. Time; 5 hr; 37 C incubation
# 4. Controls; 23 nL; Tetraoctylammonium bromide 6.4pM to 92 uM
# 5. Time; 24 hr; 37 C incubation
# 6. Reagent; 5 uL; CellTiter Glo reagent
# 7. Time; 30 min; Room Temperature
# 8. Detection; Luminescence; Viewlux plate reader
# Keywords: cell viability, cytotoxicity, lymphoblastoid cell line, luminescence, NTPHTS, NTPHTS_NCGC, NIEHS, DSSTox, MLSMR, MLSCN, NIH Roadmap, qHTS, NCGC
# On the % scale 0 is the no-effect control and ±100 the full control effect; potency means the concentration at half of the fitted maximal effect.
Structure (SMILES),"activity change, negative = cytotoxicity",Potency
O=C1NC(=O)C(c2ccccc2)(c2ccccc2)N1,-4.52%,–
CCn1cc(C(=O)O)c(=O)c2ccc(C)nc21,0.301%,–
O=c1c(O)c(-c2ccc(O)cc2)oc2cc(O)cc(O)c12,-2.12%,–
CC(=O)O[C@]1(C(C)=O)CC[C@H]2[C@@H]3C=C(Cl)C4=CC(=O)[C@@H]5C[C@@H]5[C@]4(C)[C@H]3CC[C@@]21C,-12.3%,–
O=c1c(-c2ccc(O)cc2)coc2cc(O)ccc12,-9.28%,–
O=c1[nH]cnc2c1ncn2[C@H]1CC[C@@H](CO)O1,-5.52%,–
CC1=C(/C=C/C(C)=C/C=C/C(C)=C/C(=O)Nc2ccc(O)cc2)C(C)(C)CCC1,–,50.1 µM (active)
CC(=O)c1ccc(S(=O)(=O)NC(=O)NC2CCCCC2)cc1,-0.627%,–
CN(C)CCC(c1ccccc1)c1ccccn1 (stereo not drawn),0.997%,–
O=C(O)Cc1cccc2ccccc12,-5.1%,–
CCCNC(=O)NS(=O)(=O)c1ccc(Cl)cc1,-3.31%,–
CC/C(=C(\c1ccccc1)c1ccc(OCCN(C)C)cc1)c1ccccc1,–,50.1 µM (active)
CCCCC1C(=O)N(c2ccccc2)N(c2ccccc2)C1=O,-4.97%,–
